# Results reported in paper PMC12864922, “TDP-43 directly inhibits mRNA accumulation in neurites through modulation of mRNA stability”.
# The full ranking holds about 9,900 sequences; the median of “r (bound/input frequency ratio)” is about 0.7, and the highest 2% start at about 6.5. The sample holds the highest values, similar sequences and a random draw of the others, so the mix is not that of the screen.
# B1: ENSMUSG00000029636.13|Wasf3 (ssRNA)
# RNA: GGGAGUUCUACAGUCCGACGAUCGCUUCGAUAUCCGCAUGCUAGUUUGAUGAGAAUGACUGGUCUGACUGAGGCACAAGGGCCAGGCGACCAGUGGACAGCCAGGGCCCCAUAUGCAAGUGUGUUAGGAGCUCCUGUGCUCUCUGCACCCUCACAGUGGUAUUUCCCUGUAGCUUUAGUCCCUUUUGUAUUAACAGUGUGAUUUGCUUCUGCACAUCCUUCUGGAUUUGUUGAGUAUUUACUGUGUAAUACUUAAGUGCCACAGAACACAGCACACCGUGCUGCACACCAGGAAACUCGCAGUCUCUUGCGGUCGCACUAGUGUGGAAUUCUCGGGUGUCAAGG
# B2: ENSMUSG00000061578.1299|Ksr2 (ssRNA)
# RNA: GGGAGUUCUACAGUCCGACGAUCGCUUCGAUAUCCGCAUGCUACGUGUUGCUGGGUCCCAGGGGAUUGGCUGUAGUUAAUUAAAAGCACCUGUCUCUGUCAUCUCUGCACCCAACUGAAUCUCCCACCCUCAAGUGUACCUCUCAGGAUAUCCCCAGGCACACGAAGAUGGAAUGGAAAGCCAGUGGGUAUCUCCCACCCACUUAGAUGCUGAUGGCCUGGGACUAUAAACAGGGACAGUUGGGUCUCCUAAGGAAUAGCUUCCAGGUCCAGGAUGCUGGCAUCUCCCAGAGAGAACUCCAUCCUCUUGCGGUCGCACUAGUGUGGAAUUCUCGGGUGUCAAGG
# B3: ENSMUSG00000090935.112|Synj2bp (ssRNA)
# RNA: GGGAGUUCUACAGUCCGACGAUCGCUUCGAUAUCCGCAUGCUAGUUCCUGUAGCUAUGGUGCUGCUACCAGUGUUUGCCCUCACCAUGGUAGCAGUUUGGGCCUUCGUGAGAUACCGAAAGCAGCUUUGAAAUGCUUGCUGUCUUCCAGUGUGUCCAAUGAACUCUCUCUCUCACUCACCAUCUCUGACAUCCUCCCAUAUUCUUUCUCCUCCACAUAGCCAAUACAAGAUUUAAAGUGACUGCUUAUCACCCAAAACCCUGCUAUUCAAAAUCUCCUAUUCUAAUGGAAGAGUACAGGGGUUCUCUUGCGGUCGCACUAGUGUGGAAUUCUCGGGUGUCAAGG
# B4: ENSMUSG00000034801.219|Sos2|230:238 (ssRNA)
# RNA: GGGAGUUCUACAGUCCGACGAUCGCUUCGAUAUCCGCAUGCUAUCUGCUAUUUGACUAAUUUGUAAGUCUGGAACAAAAGUGUCUUAUGGCAUAAGAACCAACUGCCAUUGUCAAACCUAUUAACUGUCUUUAAUCUCGUGUUAACUGAAAUUUUUGAAAAGUUUUUCCAGAUUAGUAAUAUUUAAACAGAAAAUACUUUAAAAAGCUUUAUUAAAUUUUUUAAUCAGGAUAAAGCUUUGCCAUUUGGAUACUAUCAUUCAAAGUGAUCAAGCAUACAUACUUAUGCUGAUAGUGCAGUAGCACUCUUGCGGUCGCACUAGUGUGGAAUUCUCGGGUGUCAAGG
# B5: ENSMUSG00000028439.106|Fam219a|156:160 (ssRNA)
# RNA: GGGAGUUCUACAGUCCGACGAUCGCUUCGAUAUCCGCAUGCUACCCUCAUCUCCAGAUGGGAAGCCUGGCAGCGCUGUCCAAAGGGAUACUGUCUCUCCAUUAGAUAACUCCUUCCACUGUCUCCCUCCCCCGCUUUCUUACUUUCUGAGGGUUGGGAAGGUAAGAUGGGCCUUAGAGAGAAGCCAGGUUUGGGGAUGCAUACACCUGUUCUCACCGGUCUCUAACCAGUGCAUCUGUCUCUCUGCCUCAUCCCCACACCGCCCUGCCACCCCCAGUCUUCUGUCUAUUGGUUCCAGGCUGGACUCUUGCGGUCGCACUAGUGUGGAAUUCUCGGGUGUCAAGG
# B6: ENSMUSG00000061578.55|Ksr2 (ssRNA)
# RNA: GGGAGUUCUACAGUCCGACGAUCGCUUCGAUAUCCGCAUGCUACACGCUGGACCAGUGUGUGCGCAUGUGUCUACACAUGGACAGGGCCAACUGCUAUCCUUCUGCCUGGACGAGCCAGCUGUGGAGUGUCCCAGCUGUGCUAUCCUGGAACACAGAACCAGGAUGGAACCAGAAACAAUACACCUGCUCCGUUGUCAAGGCUUCUAGGCCAAGGUCAGGGUAGGGAGGUGGGGUGGGUUAAACUUGCAAACAUCUGAUUUUAGAGGUCCCAUUCCAAGAUGGAAGUCACCGGUUGCCGCUGACUCUUGCGGUCGCACUAGUGUGGAAUUCUCGGGUGUCAAGG
# B7: ENSMUSG00000031028.274|Tub (ssRNA)
# RNA: GGGAGUUCUACAGUCCGACGAUCGCUUCGAUAUCCGCAUGCUAAAAAAGUAGAGUCAUGUAGAGUCAUGCUUUGAAUAUGUGGGUCAUGCUUUAGAUAUGAAGAGGCUAUGCAGGUAAGGAGGCUGGAUUGAUGUAAAUGGAAGUAGUACUUUAAGAAAGCUCUAGAUUUCCCAGGUUGGACACUCGACGAAAGGCACACCUGCUGCAGCAGGUUCUGACACACCUGAGCCAUACAUUGCCAUCAGAGAACCCUCAGCGAGGUAGCCUUUGUUUACAGUCUAGUUUCUAGAGGGCAGUAGGACCUCUUGCGGUCGCACUAGUGUGGAAUUCUCGGGUGUCAAGG
# B8: ENSMUSG00000031028.129|Tub|126:130;202:207 (ssRNA)
# RNA: GGGAGUUCUACAGUCCGACGAUCGCUUCGAUAUCCGCAUGCUACCAAAUAUCUGAGUGGAUGGGGAUGAUAGGAGUCAUCCAGUAGACUCCCUACAUCAGGGCUCUCAGCAGCCCCAGCACAACACCUAUGACACACACACAGGAUCUAGGUCACCAUUCAAGUAAUGCAUACCUUCAGGAAGAAUGUCCUCUCUGGGAAGACUCAGCUCCCAUUAUUGCCAGCAUGCCAUGAUCAGUGAGGGCACACACCCAUGCUUAGGGGGAUGGCGCAGGGUGAGGGGAGCAGAGGAUAUUUUAGGGCCCUCUUGCGGUCGCACUAGUGUGGAAUUCUCGGGUGUCAAGG
# B9: ENSMUSG00000004113.208|Cacna1b|46:50;236:240 (ssRNA)
# RNA: GGGAGUUCUACAGUCCGACGAUCGCUUCGAUAUCCGCAUGCUACAUCGGGUGGAUUGGGUGGGAGCUGCUCAGAGCAGCACGGGGGCUACACACUUAGGGACAUUGACAGUGUCCAUCAGCAUGUCAGAGAAGCAGCUGUAGUGCCCGUGUUUCUCCCUGAGUCAUGGGUUCUGAAGAAGCCAGAGCGGCACAAUGCGUGCUUGCAUGAGGCACUUUCAGCCUUUUUAAAUCUGACUCUCAGGGAUGGGAUGCCUGCCAAGUAGGGUGUAAUCUCUGUACACAUUUUAAAACAACAACAACAACUCUUGCGGUCGCACUAGUGUGGAAUUCUCGGGUGUCAAGG
# B10: ENSMUSG00000022095.101|Fam160b2 (ssRNA)
# RNA: GGGAGUUCUACAGUCCGACGAUCGCUUCGAUAUCCGCAUGCUAUGCUCUACCCUCCUGGAGGCUGUUGCAAAAUUCCCAACUGCCUCCUGGCAGAGGCCCAAAGUAUGCUCUGCGCCCAGGCGGGGGCAGCUGCUAACAAGAGCCCUGGCGCAGCUGCAGCCAGGGCAGGCGAGAGCCUUGGAGCUGGGUGCCAGGCUCCAGCUCCAGCUCCAGCUGGUUCCUCUCUGGCGCCUUCUGAACCCGUCUCAGCAAGUCCGAAACACCUGGGCAGAGAGGUCAUUGACCAGGGAUGGGGGCCCUUGCUCUUGCGGUCGCACUAGUGUGGAAUUCUCGGGUGUCAAGG
# B11: ENSMUSG00000028439.159|Fam219a (ssRNA)
# RNA: GGGAGUUCUACAGUCCGACGAUCGCUUCGAUAUCCGCAUGCUACAGGAGCCAGGCUUCCAGAAAGGCUCUUCAAGAGCAAGCUUAAGGAAAUACAGUGAGCCAAGUGGCUGUAUGAUAUGGUAUGGUAUGGUAUGGUAUGGUAUGGUAUGGUAUGCACAUGUGUGUGCAUGUGUGUGUGCCUGUGUGUGUGCGUGUGCGUGUGUGUAUGUGUGUGCGUGUGUGUGUGUGUGUGUUGUACCCGAGUGUGUGUUGAGCCUAUCUGUCCAGGGAACCAGAUUGGUGUCCGAGAUGAGGAAAUGGCUCUCUUGCGGUCGCACUAGUGUGGAAUUCUCGGGUGUCAAGG
# B12: ENSMUSG00000028439.158|Fam219a (ssRNA)
# RNA: GGGAGUUCUACAGUCCGACGAUCGCUUCGAUAUCCGCAUGCUAAAAGUCCAGGAGCCAGGCUUCCAGAAAGGCUCUUCAAGAGCAAGCUUAAGGAAAUACAGUGAGCCAAGUGGCUGUAUGAUAUGGUAUGGUAUGGUAUGGUAUGGUAUGGUAUGGUAUGCACAUGUGUGUGCAUGUGUGUGUGCCUGUGUGUGUGCGUGUGCGUGUGUGUAUGUGUGUGCGUGUGUGUGUGUGUGUGUUGUACCCGAGUGUGUGUUGAGCCUAUCUGUCCAGGGAACCAGAUUGGUGUCCGAGAUGAGGAACUCUUGCGGUCGCACUAGUGUGGAAUUCUCGGGUGUCAAGG
# B13: ENSMUSG00000028439.161|Fam219a (ssRNA)
# RNA: GGGAGUUCUACAGUCCGACGAUCGCUUCGAUAUCCGCAUGCUAUUCCAGAAAGGCUCUUCAAGAGCAAGCUUAAGGAAAUACAGUGAGCCAAGUGGCUGUAUGAUAUGGUAUGGUAUGGUAUGGUAUGGUAUGGUAUGGUAUGCACAUGUGUGUGCAUGUGUGUGUGCCUGUGUGUGUGCGUGUGCGUGUGUGUAUGUGUGUGCGUGUGUGUGUGUGUGUGUUGUACCCGAGUGUGUGUUGAGCCUAUCUGUCCAGGGAACCAGAUUGGUGUCCGAGAUGAGGAAAUGGCUGUGGCCUGGGAACUCUUGCGGUCGCACUAGUGUGGAAUUCUCGGGUGUCAAGG
# B14: ENSMUSG00000028439.162|Fam219a (ssRNA)
# RNA: GGGAGUUCUACAGUCCGACGAUCGCUUCGAUAUCCGCAUGCUAAAAGGCUCUUCAAGAGCAAGCUUAAGGAAAUACAGUGAGCCAAGUGGCUGUAUGAUAUGGUAUGGUAUGGUAUGGUAUGGUAUGGUAUGGUAUGCACAUGUGUGUGCAUGUGUGUGUGCCUGUGUGUGUGCGUGUGCGUGUGUGUAUGUGUGUGCGUGUGUGUGUGUGUGUGUUGUACCCGAGUGUGUGUUGAGCCUAUCUGUCCAGGGAACCAGAUUGGUGUCCGAGAUGAGGAAAUGGCUGUGGCCUGGGAAAUCAGUCUCUUGCGGUCGCACUAGUGUGGAAUUCUCGGGUGUCAAGG
# B15: ENSMUSG00000028439.160|Fam219a (ssRNA)
# RNA: GGGAGUUCUACAGUCCGACGAUCGCUUCGAUAUCCGCAUGCUACCAGGCUUCCAGAAAGGCUCUUCAAGAGCAAGCUUAAGGAAAUACAGUGAGCCAAGUGGCUGUAUGAUAUGGUAUGGUAUGGUAUGGUAUGGUAUGGUAUGGUAUGCACAUGUGUGUGCAUGUGUGUGUGCCUGUGUGUGUGCGUGUGCGUGUGUGUAUGUGUGUGCGUGUGUGUGUGUGUGUGUUGUACCCGAGUGUGUGUUGAGCCUAUCUGUCCAGGGAACCAGAUUGGUGUCCGAGAUGAGGAAAUGGCUGUGGCCCUCUUGCGGUCGCACUAGUGUGGAAUUCUCGGGUGUCAAGG
# Target: TDP-43 (Homo sapiens, UniProt Q13148 1-414)
# Assay: RNA Bind-n-Seq with designed 260-mer pool; 25 mM Tris-HCl, 150 mM KCl, 3 mM MgCl2, BSA (printed 500 mg/mL), 20 units/mL SUPERase IN; pH not stated; 500 nM RNA pool, 1 h, 4 C; TDP-43 5, 50, 500 nM; high values mean tight binding
# Settings: protein: recombinant; tags: SBP (GST cleaved off with PreScission; pGEX-GST-SBP)
# Outline: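 Recombinant SBP-tagged TDP-43 at 5, 50 or 500 nM was captured on streptavidin beads, then incubated 1 h at 4 °C with 500 nM of an in vitro-transcribed 260-nt 3′ UTR oligo pool in 25 mM Tris-HCl, 150 mM KCl, 3 mM MgCl2, BSA and SUPERase IN. Bound RNA was washed, eluted with biotin, reverse transcribed, PCR-amplified and sequenced. Binding is R, each oligo's mapped-read-normalized abundance in the bound sample divided by its abundance in input. Duplicates used two independent protein batches.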
# Sequence of TDP-43 (Q13148 whole entry): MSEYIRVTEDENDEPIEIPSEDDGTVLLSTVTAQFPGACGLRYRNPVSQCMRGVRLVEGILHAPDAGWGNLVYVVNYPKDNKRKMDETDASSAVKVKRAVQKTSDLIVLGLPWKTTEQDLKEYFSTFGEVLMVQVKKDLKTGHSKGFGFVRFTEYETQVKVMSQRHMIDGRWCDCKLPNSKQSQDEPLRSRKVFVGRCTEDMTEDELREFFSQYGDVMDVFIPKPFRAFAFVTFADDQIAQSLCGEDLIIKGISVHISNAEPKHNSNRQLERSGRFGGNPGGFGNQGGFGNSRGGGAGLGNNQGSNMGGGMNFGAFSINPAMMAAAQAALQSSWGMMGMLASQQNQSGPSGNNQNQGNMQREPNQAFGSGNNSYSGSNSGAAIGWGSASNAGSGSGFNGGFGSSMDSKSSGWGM
row,Binder,binding signal
1,B1,0.391 R (bound/input frequency ratio)
2,B2,0.299 R (bound/input frequency ratio)
3,B3,2.02 R (bound/input frequency ratio)
4,B4,0.0202 R (bound/input frequency ratio)
5,B5,0.353 R (bound/input frequency ratio)
6,B6,0.378 R (bound/input frequency ratio)
7,B7,0.687 R (bound/input frequency ratio)
8,B8,0.668 R (bound/input frequency ratio)
9,B9,0.881 R (bound/input frequency ratio)
10,B10,0.743 R (bound/input frequency ratio)
11,B11,7.39 R (bound/input frequency ratio)
12,B12,6.13 R (bound/input frequency ratio)
13,B13,8.09 R (bound/input frequency ratio)
14,B14,8.11 R (bound/input frequency ratio)
15,B15,6.51 R (bound/input frequency ratio)
